Results on 93 compounds are retold here after PubChem BioAssay AID1852 (Sanford-Burnham Center for Chemical Genomics, 2009).

In all, about 2,500 compounds went through this assay and about 1,100 (44%) were called active.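 How the source made its calls: active means inhibition above 50% at 4 µM in the single-point screen; inactive means inhibition of 50% or less.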 So high a share suggests a set chosen from earlier hits. This is one part of the list.

The test can be described thus: blockers of TNF-a NF-kB luciferase induction – cell-based, HEK293T NF-kB-Luc, luminescence, selectivity assay for NOD1/NOD2 signaling inhibitor project, primary screen (AID 1852). The conditions noted are these: TNF-a induced, 14 h, at 4 µM, hits give high values.
The inhibition is the relative decrease from the control value, in per cent. In the case of `COc1ccc(C(=O)N/N=C/c2ccc(OC(=O)c3cccc4ccccc34)c([N+](=O)[O-])c2)cc1`, the inhibition is 41.6% (inactive).
The same measure for `CC(C)Cn1c(N2CCN(C(=O)/C=C/c3ccccc3)CC2)nc2ccccc21`: 0.5% (inactive); for `CCOc1ccc(-c2nnc(NC(=O)c3ccc(OCC(C)C)c(OC)c3)o2)cc1`: 105% (active).
For `COc1ccc(NC(=O)c2ccc(-c3ccccc3)cc2)cc1NS(=O)(=O)c1ccc(F)cc1` the value was 59.9% (active); for `CCOc1ccc(/C=N/NC(=O)C(O)c2ccccc2)c(O)c1` (stereo not drawn), 45.4% (inactive).
The same measure for `Cc1cc(C)c(S(=O)(=O)/N=C2/C=C(Sc3ncn[nH]3)C(=O)c3ccccc32)cc1C`: 75.1% (active).
`O=C(Nc1nnc(-c2ccc(F)cc2)o1)c1cccc([N+](=O)[O-])c1`: the inhibition is 89.2% (active).
As to `N#C/C(=C(/O)COC(=O)COc1ccc(Cl)cc1)c1nc2ccccc2[nH]1`, the inhibition is 108% (active).
The same measure for `CC(=O)c1ccc(N2CCN(c3ccnc4cc(Cl)ccc34)CC2)cc1`: 45.2% (inactive); for `Cn1ncc([N+](=O)[O-])c1C(=O)Nc1ccc(-c2ccccc2)cc1`: -39.7% (inactive); for `Cc1c(C(=O)OCC(=O)c2c(N)n(CC(C)C)c(=O)n(C)c2=O)oc2ccccc12`: 26.4% (inactive).
As to `Cc1ccc(S(=O)(=O)Nc2ccccc2-c2ccccc2NS(=O)(=O)c2ccc(C)cc2)cc1`, the inhibition was -1.3% (inactive).
As to `O=c1cc(-c2ccccc2Cl)oc2c([N+](=O)[O-])c(O)cc(O)c12`, the inhibition is 105% (active).
The same measure for `COc1cc(OC)c(N(C)S(=O)(=O)c2cccc(C(=O)OCC(=O)c3c[nH]c4ccccc34)c2)cc1Cl`: 92.4% (active); for `Cc1ccccc1C(=O)Nc1ccc(-c2nc3ccc(C(=O)c4ccccc4)cc3[nH]2)cc1`: 38.3% (inactive); for `O=C(Nc1ccc(Cl)c(S(=O)(=O)N2CCOCC2)c1)c1ccc(OCC2CCCO2)cc1` (stereo not drawn): 94.7% (active).
On to `Fc1ccccc1/C=N/Nc1nc(-c2ccccn2)nc2ccccc12`, for which the inhibition is 98.7% (active).
Regarding `COc1ccccc1C(=O)Nc1nc(-c2ccc(S(=O)(=O)N3CCOCC3)cc2)cs1`, the inhibition is 99.6% (active).
For `COc1ccc2[nH]cc(C(=O)CCl)c2c1` the value was 102% (active); for `O=C1S/C(=C\c2ccc(O)c([N+](=O)[O-])c2)C(=O)N1Cc1cccc([N+](=O)[O-])c1`, 19.6% (inactive); for `CCOC(=O)c1ccc(NC(=O)Cn2ncc(Cl)c(Cl)c2=O)cc1`, 60.3% (active).
Turning to `CCN(Cc1ccncc1)C(=O)CC1C(=O)NCCN1Cc1ccc(F)c(F)c1` (stereo not drawn), the inhibition is 1.3% (inactive).
The same measure for `CC1Cc2cc(S(=O)(=O)N3CCN(c4ccc(Cl)cc4)CC3)ccc2N1C(=O)C1CC1` (stereo not drawn): 8.4% (inactive).
The same measure for `COc1ccc(NS(=O)(=O)c2ccc3oc(SC(C)C(N)=O)nc3c2)cc1` (stereo not drawn): 2.2% (inactive).
For `O=C(N/N=C/c1ccccn1)c1cc(-c2ccc(Cl)cc2)nc2ccccc12` the value was 104% (active); for `O=c1cc(C(F)(F)F)[nH]c2ccc(OC(F)(F)F)cc12`, 78.8% (active).
As to `CC(C)NC(=O)c1sc(=S)n2c1[nH]c(=O)c1ccc(C(=O)NCCc3ccc(Cl)cc3)cc12`, the inhibition is 42.5% (inactive).
The same measure for `COc1cc(OC)cc(-c2cc3nc(C)c(CCC(=O)O)c(C)n3n2)c1`: 85.7% (active); for `NC(=S)N=Nc1c(O)n(Cc2ccc(Br)cc2)c2ccccc12`: -15.1% (inactive); for `COc1ccccc1/C=C1\S/C(=N/NC(=O)c2cccc(Br)c2)NC1=O`: -30.6% (inactive).
For `COc1ccc(-c2nnc(NC(=O)c3ccc([N+](=O)[O-])o3)o2)c(OC)c1` the value was 49.5% (inactive).
`CCn1c(SCC(=O)Nc2ccc(OC)cc2)nc2nc3c(cc2c1=O)CCCC3`: the inhibition is -16.7% (inactive).
As to `COc1ccccc1NC(=O)c1cc2cc(Br)ccc2cc1O`, the inhibition was 82.6% (active).
For `COc1ccc(-n2c(C)c(C(C)=O)c3cc(OC(C)=O)ccc32)cc1` the value was 94.8% (active).
For `Cc1nn(-c2ccccc2)c(Cl)c1CN(C(=O)CCl)c1cccc2ccccc12` the value was 14.9% (inactive).
For `CN(C)CC(CCC(CN(C)C)C(=O)c1ccccc1)C(=O)c1ccccc1` (stereo not drawn) the value was 102% (active).
As to `CCN1/C(=C/c2ccc3cc(C)ccc3[n+]2CC)Sc2cc(C)c(C)cc21`, the inhibition was 54.5% (active).
The same measure for `Cc1nn(C(C)(C)C)c(C)c1/C=N/OC(=O)Nc1ccc(Cl)c(Cl)c1`: 94% (active).
For `CC[n+]1cc(C)ccc1/C=C/c1ccc(N(C)C)cc1` the value was 57.1% (active); for `O=C(CCl)Nc1cc(S(=O)(=O)N2CCCCCC2)ccc1Cl`, 17.6% (inactive); for `COc1cccc(-n2nc(C#N)c(Cl)cc2=O)c1`, 45.7% (inactive).
For `CCCc1nc2c(=O)n(C)c(=O)nc-2n(C)n1` the value was 105% (active); for `CCOC(=O)C1(Cc2ccccc2C)CCCN(C(=O)CN2C(=O)CSC2=O)C1` (stereo not drawn), 31.1% (inactive); for `O=C1C=C(c2ccccc2)C[C@H](c2cccs2)[C@H]1n1nnc([N+](=O)[O-])n1`, 35.8% (inactive).
As to `COc1ccc(NC(=O)c2cccc(S(=O)(=O)Nc3ccc(Br)cc3)c2)cn1`, the inhibition was 23.8% (inactive).
Take `O=C(NNC(=O)c1ccccc1OCc1ccccc1)c1ccccc1O`: the inhibition was 77.9% (active).
For the compound `COc1ccc(N2CCN(S(=O)(=O)c3ccc4c(c3)NC(=O)C(C)S4)CC2)cc1` (stereo not drawn), the inhibition was 23.6% (inactive).
For `O=C(Cc1ccc(Br)cc1)Nc1ncc([N+](=O)[O-])s1` the value was 23.8% (inactive); for `COc1ccc(CCNc2oc(COc3ccc(Br)cc3)nc2C#N)cc1OC`, 24.5% (inactive); for `Cc1ccc(S(=O)(=O)c2c(C(=O)c3ccccc3)cnc3cc4c(cc23)OCCO4)cc1`, 1.5% (inactive).
As for `O=C(CCl)NC(Cc1ccccc1)c1ccccc1` (stereo not drawn), the inhibition is 21.3% (inactive).
The same measure for `O=C1c2ccccc2S(=O)(=O)N1Cc1nc2ccccc2s1`: 53.2% (active); for `O=[N+]([O-])c1cccnc1S(=O)(=O)c1ccccc1`: 69.6% (active); for `O=S1(=O)C=C(Sc2nnc(-c3ccccc3)o2)c2ccccc21`: 70.6% (active).
For `Cc1ccc(OCC(=O)c2cc(C)n(Cc3ccco3)c2C)c([N+](=O)[O-])n1` the value was 65.1% (active).
For `COc1cccc(/C=N/NC(=O)c2cc3c(OC)ccc(OC)c3[nH]2)c1O` the value was 48.6% (inactive).
Take `CCN1/C(=C/c2cc[n+](C)cc2)C=Cc2cc(C)ccc21`: the inhibition is 66% (active).
For `COc1ccc(NC(=O)CN(C)C(=O)c2ccccc2OC)cc1` the value was -11.8% (inactive).
For `CC(=O)c1ccc(N2CCN(C(=S)Nc3ccc(Oc4ccccc4)cc3)CC2)cc1` the value was 41.5% (inactive); for `CCOc1cc(C)c(Cl)cc1S(=O)(=O)n1nnc2ccccc21`, 63.8% (active).
The same measure for `CCOC(=O)c1cccc2c1-c1ccccc1/C2=N/O`: 48.8% (inactive); for `Cc1cc(C(=O)Nc2c(C)nn(Cc3c(Cl)cccc3Cl)c2C)no1`: -34.2% (inactive).
`CC(=O)n1c(Cl)c(NC(=O)CCl)c2ccccc21`: the inhibition was 82.1% (active).
The same measure for `O=C(CCl)Nc1ccccc1C(=O)Nc1ccc2c(c1)OCO2`: 10.4% (inactive); for `COc1cc(NC(=O)COc2cc(O)c3c(c2)OC(C)(C)CC3=O)cc(OC)c1OC`: 64.6% (active).
The same measure for `O=C(N/N=C/c1cccs1)c1n[nH]c2c1CCCC2`: 1.7% (inactive); for `Clc1ccccc1Cc1noc(CN2CCN(c3cnccn3)CC2)n1`: 7.7% (inactive).
The same measure for `CC(C)(C)c1ccc(C(=O)Nc2sc3c(c2C(=O)O)CCC3)cc1`: -51.1% (inactive).
In the case of `COc1ccc(OC)c(S(=O)(=O)N2CCN(c3ccccc3OC)CC2)c1`, the inhibition was 5% (inactive).
For `Oc1ccc(Oc2ccc3c(C(F)(F)F)cc(C(F)(F)F)nc3n2)cc1` the value was 45.2% (inactive); for `COc1cc(/C=N/Nc2nc3c(c(=O)n(C)c(=O)n3C)n2Cc2ccccc2)ccc1OC(=O)c1ccco1`, 52.5% (active).
For `O=C(c1ccc2c(c1)CCN2S(=O)(=O)c1ccccc1)N1CCN(c2ccc(F)cc2)CC1` the value was 65.3% (active); for `O=C(CSc1n[nH]c(-c2ccccn2)n1)Nc1cccc(Cl)c1`, 81.4% (active).
The same measure for `CCSc1nsc(NC(=O)Nc2cccc(F)c2)n1`: 46.9% (inactive); for `O=C(/C=C/c1ccc([N+](=O)[O-])cc1)Nc1cccc(C(=O)Nc2ccccc2C(=O)O)c1`: 65.5% (active).
In the case of `COc1cccc(C(=O)N/N=C(/c2ccccc2)c2ccccn2)c1`, the inhibition is 62.2% (active).
The same measure for `CC(C)c1noc2ncc(C(=O)c3cc(Cl)cc(Cl)c3O)cc12`: 60.1% (active).
For `O=C(CCCc1nc(-c2ccc(Cl)cc2)no1)NC1CCCC1` the value was 55.5% (active); for `CCCn1c(C)cc(C(=O)COc2ccc(C)nc2[N+](=O)[O-])c1C`, -16.5% (inactive).
For `COc1cc(Nc2nc3ccccc3nc2NS(=O)(=O)c2ccc([N+](=O)[O-])cc2)cc(OC)c1OC` the value was 84.6% (active); for `COc1ccc(-c2cc(=O)oc3c(C)c(O)ccc23)cc1`, 91.8% (active); for `Cc1nc(CN(C)C(=O)c2cc(COc3ccc4ncccc4c3)on2)cs1`, 27.2% (inactive).
Turning to `Cc1sc2ncnc(N3CCC(C(=O)N(C)CC(=O)Nc4ccccc4Cl)CC3)c2c1C`, the inhibition is 50.3% (active).
Turning to `Cc1ccc(N(C(=O)CCl)C(C(=O)NC2CCCCC2)c2cccnc2)cc1C` (stereo not drawn), the inhibition was 79.9% (active).
For `C/C(=N\NC(=O)c1cc2ccccc2cc1O)c1ccccn1` the value was -5.1% (inactive); for `CC1CCCCC1NC(=O)NC(=O)CCl` (stereo not drawn), 68.1% (active).
For `COC(=O)c1ccc2nc(Nc3nc4ccc(F)cc4s3)sc2c1` the value was 0% (inactive); for `CCOC(=O)c1sc(NC(=O)c2cc(-c3ccccc3)nc3ccccc23)c(C#N)c1C`, 80.3% (active); for `Cc1ccc(S(=O)(=O)NC(C(=O)N2CCOCCOCCOCC2)C(C)C)cc1` (stereo not drawn), 15.4% (inactive).
The same measure for `O=C(Nc1ccc(N2CCN(c3ncccc3C(F)(F)F)CC2)nc1)c1cccs1`: 64.1% (active); for `Cc1sc2ncnc(N3CCN(S(=O)(=O)c4ccc(F)cc4)CC3)c2c1C`: 15% (inactive); for `Cn1nccc1C(=O)N1CCN(c2ccccc2F)CC1`: -23.6% (inactive).
As to `CCOc1ccc(Nc2ncnc3ccc([N+](=O)[O-])cc23)cc1`, the inhibition was 63.8% (active).
